High-throughput results: PubChem BioAssay, several laboratories
PrP 5UTR inh – inhibition of PrP 5' UTR reporter expression; AID 488862, 2010; 340,000 tested, 0.35% active; cell-based PrP 5' UTR mRNA reporter, plate reader; inhibition, % (no concentration beside the values); in the data active = inhibition above about 52%; note: 0 = median of the neutral control wells
PrPC surface inh – inhibitors of human cell surface prion protein PrPC, primary screen, cell-based, TR-FRET; TR-FRET read-out; inhibition, % at 13.8 µM; 370,000 tested, 0.43% active; in the data active = inhibition above about 24%; note: 0% = median of the test wells and 100% = reference compound wells
3CLpro inhibitor – SARS-CoV 3CLpro protease inhibitors, primary screen, biochemical, quenched FRET; 290,000 tested, 0.14% active; recombinant SARS-CoV 3CLpro, quenched FRET peptide cleavage; inhibition, % at 6 µM; in the data active = inhibition above about 12%
PriA SSB inh – inhibitors of Klebsiella pneumoniae PriA binding to SSB C-terminal tail, primary screen, biochemical, AlphaScreen; AlphaScreen SSBct-PriA binding, biotinylated peptide; inhibition, % at 33 µM; PriA–SSB C-terminal tail interaction (Klebsiella pneumoniae); AID 1272365, 2023; 430,000 tested, 0.6% active; in the data active = inhibition mostly above about 37%, no sharp cut-off; inactive = mostly below about 20%;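 note: plate controls were negative control peptide for no effect and reference peptide for full effect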
BJeLR lethal – MLPCN primary cell-based screen for lethality selective to Ras in HRASV12 cells; BJeLR (HRASV12) viability, CellTiter-Glo ATP luminescence, 48 h; inhibition, % (test concentration not listed); 300,000 tested, 0.17% active; AID 1554, 2009; in the data active = inhibition above about 50%; inconclusive = no clear call, values can overlap the other calls
PrP 5UTR single – prion 5' UTR mRNA inhibition, cherry-pick retest; 1,100 tested, 48% active; shares compounds with PrP 5UTR inh; inhibition, % at 2.5 µM; cell-based prion protein 5' UTR reporter, plate reader; in the data active = inhibition above about 54%; inconclusive = no clear call, values can overlap the other calls
* hit, by the source's call; ? = inconclusive; . = not tested or not shown. Rows were chosen to be rich in hits. Some 1.2% of all compounds tested hit in one or more screens of this group.

SMILES	PrP 5UTR inh	PrPC surface inh	3CLpro inhibitor	PriA SSB inh	BJeLR lethal	PrP 5UTR single
Cc1cc(C)c(S(=O)(=O)N2CCN(C(=O)CCOc3ccccc3C)CC2)c(C)c1	88.3*	-1.6	.	-13.9	.	0.9
NC(=O)[C@@H]1CCCNc2c(I)cc([N+](=O)[O-])cc2C(=O)N[C@@H](CO)C(=O)N[C@@H](Cc2ccc(O)cc2)C(=O)N1	-1.1	-25.0	1.5	2.0	-2.1	.
COc1cc(-c2noc(C)c2-c2ccc(N(C)C)nc2)cc(OC)c1OC	66.6*	2.7	2.6	11.6	41.2	89.9*
O=C(CSc1nc2ccccc2c(=O)n1Cc1ccc2c(c1)OCO2)NC[C@H]1CCCO1	.	.	.	-11.0	.	.
COc1cccc2c1C(=O)c1c(O)c3c(c(O)c1C2=O)C[C@@](O)(C(=O)CO)C[C@@H]3O[C@H]1C[C@H](N)[C@H](O)[C@H](C)O1	88.5*	-27.9	-9.8	33.0	75.5*	92.5*
CC(=O)OC1CC(OC2C(O)CC(OC3C(O)CC(OC4CCC5(C)C(CCC6C5CCC5(C)C(C7=CC(=O)OC7)C(O)CC65O)C4)OC3C)OC2C)OC(C)C1OC1OC(CO)C(O)C(O)C1O (stereo not given)	94.4*	-0.4	.	-9.2	.	67.6*
COc1ccc(Br)c(C(=O)NCCn2nc(C)cc2C)c1	.	.	.	-12.0	.	.
Cc1cc(N2CCN(Cc3ccc(F)cc3)CC2)n2c(nc3ccccc32)c1C#N	.	.	.	-4.0	.	.
COc1ccc(OC)c(-c2nnc3n2N=C(c2ccc(OC)c(OC4CCOC4)c2)CS3)c1 (stereo not given)	71.7*	17.0	.	5.8	.	81.2*
COc1ccc2nc(N(CCN(C)C)C(=O)c3ccc4c(c3)OCCO4)sc2c1	-13.2	-6.9	1.8	-14.1	6.9	.
O=C(CC1SC(=Nc2ccc(O)cc2)NC1=O)Nc1ccc(Br)cc1 (stereo not given)	.	.	.	0.0	.	.
O=C(CNC(=O)c1ccc(CSc2ccccc2)o1)c1ccccc1	.	.	.	-26.0	.	.
COc1ccccc1C(=O)Nc1ccc2c(c1)nc1n2CCN(Cc2ccccc2)C1	55.7*	-1.9	6.3	-3.6	-1.5	-4.3
C(=N\Nc1nc2ccccc2[nH]1)/c1ccccc1	55.1*	4.2	0.7	.	-8.4	-56.2
CCc1ccc2ncc(S(=O)(=O)c3ccc(C)c(C)c3)c(N3CCC(C(N)=O)CC3)c2c1	.	.	.	-4.0	.	.
CCOc1ccc(S(=O)(=O)Oc2ccc3oc4ccccc4c3c2)cc1	.	.	.	3.0	.	.
O=C(C1CC(=O)N(c2ccc3c(c2)OCCO3)C1)N1CCN(Cc2ccccc2F)CC1 (stereo not given)	85.7*	7.5	.	-7.9	.	-8.8
COc1cccc2c1C(=O)c1c(O)c3c(c(O)c1C2=O)CC(O)(C(C)=O)CC3OC1CC(N(C)C)C(O)C(C)O1 (stereo not given)	87.6*	-19.8	.	14.8	.	90.5*
COc1ccc(NC(=O)c2c(N)no[n+]2[O-])c(OC)c1	-9.1	0.2	2.5	-9.5	-29.5	.
CCC(O)=C1C(=O)CCCC1=NCCc1c(C)[nH]c2ccc(C)cc12	.	.	.	-2.6	.	.
CC(/C=C/C=C/c1ccccc1)=NNC(=O)c1cccnc1	.	.	.	-1.8	.	.
Cc1cc(C)c(C#N)c(SCc2nnc(-c3ccccc3)o2)n1	67.6*	2.8	0.2	0.4	0.5	67.4*
COc1cc(OC)cc(-c2cc3cc4c(cc3cn2)OCO4)c1	62.4*	.	.	-1.1	.	80.6*
CCOC(=O)c1cn[nH]c1S(=O)(=O)NCc1ccc(F)cc1F	.	.	.	-22.0	.	.
Cc1nn(-c2nc3ccccc3[nH]2)c(=O)c2ccccc12	92.7*	1.6	0.2	-3.9	89.6*	95.1*
SMILES	PrP 5UTR inh	PrPC surface inh	3CLpro inhibitor	PriA SSB inh	BJeLR lethal	PrP 5UTR single
CCOc1ccc(OCC(=O)Nc2nccs2)cc1	57.9*	.	-0.5	4.9	36.5	37.2
COc1ccccc1C(=O)N1CCC(Oc2ncccc2Cl)CC1	.	.	.	-7.0	.	.
NCCNC(=O)c1c(O)c2cccc3c2n(c1=O)CCC3	-14.3	14.8	-5.2	5.7	-4.5	.
Cn1cnc(S(=O)(=O)Nc2ccc3c(c2)C(=O)NCC3)c1	.	.	.	-6.0	.	.
COc1ccc(OC)c(-c2nc(C(=O)NCCCN3CCOCC3)cc3c2[nH]c2ccccc23)c1	54.0*	-5.2	-4.7	11.2	4.6	0.6
CCCNC(=O)Cn1nc(C(F)(F)F)cc1C	58.0*	0.6	1.9	-1.2	3.0	-11.7
CCOc1cccc(-c2nc3c(c(=O)[nH]2)Cc2cc(Br)cc(OC)c2O3)c1O	.	.	.	-14.0	.	.
CS(=O)(=O)Nc1ccccc1C(=O)NCC1(N2CCCCC2)CCCCC1	67.0*	2.8	3.9	4.2	-1.4	-4.3
CC(OC(=O)CCN=C1NS(=O)(=O)c2ccccc21)C(=O)NCc1ccccc1 (stereo not given)	66.6*	3.8	.	-1.9	8.0	-14.2
Cc1ccc(C(=O)c2c3ccccc3[n+]([O-])n2[C@@H](C)C(N)=O)cc1	-48.6	-4.3	.	13.1	-1.2	.
O=C(NC(=S)N1CCN(CCO)CC1)C12CC3CC(CC(C3)C1)C2	79.7*	-2.1	-4.4	-21.4	-12.4	1.1
COc1cccc2c(SCC(=O)Nc3ccc4c(c3)OCO4)nccc12	.	.	.	-11.0	.	.
CC1OC(OC2C(O)CC(OC3C(O)CC(OC4CCC5(C)C(CCC6C5CCC5(C)C(C7=CC(=O)OC7)C(O)CC65O)C4)OC3C)OC2C)CC(O)C1O (stereo not given)	93.7*	1.6	.	-5.5	.	85.9*
CC(C)OCCCNC(=O)Cc1ccc(Br)cc1	82.9*	2.8	-2.2	-1.6	1.0	0.9
Cc1ccc2nc(SCC(=O)c3c[nH]c4ccccc34)[nH]c2c1	-10.0	3.6	-4.0	0.2	-1.6	.
Cc1cnc2cc(Cl)ccc2c1SCC(=O)O	-22.4	-1.7	3.7	-9.2	-0.3	.
Cc1c(C)c([N+](=O)[O-])c(C)c(C)c1N	-23.2	1.7	.	-6.0	.	.
Cc1ccc(Cc2c(-c3ccc(C)cc3)nc3ccc(Br)cn23)cc1	.	20.3	.	.	.	.
COc1ccc(C2=Nn3c(nnc3-c3ccccc3OC)SC2)cc1OC	56.0*	15.1	6.0	0.6	8.0	77.5*
O=c1c2ccccc2sc2ccc(C#CC3(O)CCCCC3)cc12	92.3*	5.1	.	-24.7	10.8	86.3*
O=C(CSc1ncnc2ccccc12)Nc1ccc(N2CCOCC2)cc1	.	.	5.2	.	-0.8	.
O=C(O)CCCc1ccc2c(c1)CCc1ccccc1-2	64.8*	-3.3	.	4.0	-7.9	75.5*
CC(C)c1nnc(NC(=O)CSc2nnc(NC(=O)c3c(F)cccc3F)s2)s1	79.4*	-3.2	-5.8	-1.6	1.2	-2.0
Cc1c(C(=O)N/N=C/c2ccc(Cl)cc2)[nH]c2ccc(Cl)cc12	61.2*	4.7	-5.1	.	7.0	78.2*
COc1ccccc1NS(=O)(=O)c1ccc(-c2cnc(C3CC3)o2)cc1	13.9	13.6	3.2	0.9	-3.3	.
CCOC(=O)c1ccc2[nH]c(C)c(CCC(C)=O)c(=O)c2c1	-16.1	1.0	-1.3	-2.9	8.5	.
